PubChem BioAssay (NCATS)
Values joined by “and” are separate entries in the source; they are usually repeats but may differ in a detail not shown here. Equal values may be shown once. Records with an inconclusive call do not appear. Unmarked numbers belong to inactive results. Active and inactive are the calls of the source. Calls come from the whole dose curve; as a rule, active = well fitted cell-killing curve with a large enough effect; inconclusive = small, poorly fitted or top-dose-only effect, or effect the other way; inactive = no such curve, though single readings can be large or run the other way.

assay: Viability qHTS for spleen associated tyrosine kinase inhibitor (SYKi) naive MV4-11 cells (AID 1963823); conditions: MV4-11 AML viability, CellTiter-Glo luminescence, 72 h; series mostly up to 45 µM; viability (% of control): at the top concentration; note: nearly all actives have a fitted effect of over 40% in size
From the text: Department of Medicine, Hematology/Oncology
University Hospital Frankfurt, Germany.
Trials have shown promising clinical activity of the selective SYK inhibitor entospletinib in patients with high expressing HOXA9/MEIS1 acute leukemias. As the development of resistance mechanisms is a common problem in the use of targeted drugs, we performed a chemical library screen to identify drug sensitivities in SYK inhibitor resistant AML cells. […] Glucocorticoids are potent immunosuppressants which work in part by inhibiting the transcription of cytokine genes.
Described herein is a viability screen to look for activity in the SYK inhibitor naive cell line against four NCATS compound libraries (MIPE 5.0, NPC, NPACT, and Kinase) totaling 11372 compounds. Active hits were reacquired for confirmation and further secondary assay testing.
SEQUENCE No. (e.g., 1, 2, 3, etc.); […] (e.g., Cells, Incubation, Reagent, etc.); VALUE; DESCRIPTION.
1; Media; 2uL; white, solid-bottom Corning assay plate.
2; Compounds; 23nL; Echo acoustic dispenser.
3; Cell; 5uL; 500 cells per well.
4: Incubation; 72hr; 37 C, 5% CO2, 95% humidity.
5; Reagent; 3uL; CellTiter-Glo reagent (Promega).
6; Incubation; 10min; room temperature.
7; Detection; Luminescence; ViewLux plate reader (PerkinElmer).
NOTES (numbers refer to Sequence numbers above
1. Quantitative high-throughput screening (qHTS) of small molecule compounds was conducted on naive SYKi MV4-11 cell line.
2. Twenty-three nanoliter of small molecule compounds were added to each assay plates using the Echo acoustic dispenser (Beckman Coulter).
3. Cells were seeded into the assay plates at a final density of 500 cells in 5uL of media per well using the Multi-drop Combi dispenser.
4. Plates were covered with stainless steel gasketed lids and incubated for 72 hours at standard cell culture conditions.
5. Viability was assessed by adding 3uL of CellTiter-Glo detection reagent (Promega).
6. Plates were covered with gasket lids and incubated for 10 minutes at room temperature.
7. Luminescence was measured on a ViewLux plate reader (PerkinElmer).
Potency is the fitted concentration of half-maximal effect.

SMILES | Potency | viability (% of control)
Cc1nnn(C)c1-c1cnc2c3ccc(C(C)(C)O)cc3n([C@H](c3ccccc3)C3CCOCC3)c2c1 | 0.0042 µM (active) | 
OC1COC(OCC2OC(OCCc3ccccc3)C(O)C(O)C2O)C(O)C1O (stereo not given) |  | 84.8% [at 17.3 µM]
C[C@]12CCC(=O)C=C1CC[C@@H]1[C@@H]2[C@@H](O)C[C@@]2(C)[C@H]1CC[C@]2(O)C(=O)COC(=O)CCC(=O)O |  | 101%
CC1=CC(=O)CC(C)(C)C1CCC(C)O[C@@H]1O[C@H](CO)[C@@H](O)[C@H](O)[C@H]1O (stereo not given in full) |  | 83.6%
C[C@@H]1O[C@@H](O[C@H]2[C@H](OC(=O)[C@]34CCC(C)(C)C[C@H]3C3=CCC5[C@@]6(C)C[C@H](O)[C@H](O[C@@H]7O[C@H](CO)[C@@H](O)[C@H](O)[C@H]7O)[C@@](C)(CO)C6[C@H](O)C[C@@]5(C)[C@]3(C)C[C@H]4O)OC[C@H](O)[C@@H]2O)[C@H](O)[C@H](O)[C@H]1O[C@@H]1OC[C@@H](O)[C@H](O[C@H]2OC[C@](O)(CO)[C@H]2O)[C@H]1O (stereo not given in full) |  | 84.5% [at 9.25 µM]
CN1CCN(c2c(F)cc3c(=O)c(C(=O)O)cn4c3c2OCN4C)CC1 |  | 83.6% [at 17.3 µM]
O=S(=O)(NCC1CC1)c1ccc(Nc2nccc(N3CCCc4cc(O)ccc43)n2)cc1 | 0.146 µM (active) | 
CCCCCCCCCC(=O)N[C@@H](Cc1c[nH]c2ccccc12)C(=O)N[C@H](CC(N)=O)C(=O)N[C@@H](CC(=O)O)C(=O)N[C@@H]1C(=O)NCC(=O)N[C@@H](CCCN)C(=O)N[C@@H](CC(=O)O)C(=O)N[C@H](C)C(=O)N[C@@H](CC(=O)O)C(=O)NCC(=O)N[C@H](CO)C(=O)N[C@@H]([C@@H](C)CC(=O)O)C(=O)N[C@@H](CC(=O)c2ccccc2N)C(=O)O[C@@H]1C |  | 84.7% [at 17.3 µM]
Cc1c(C)c2c(c(C)c1OC(=O)CCC(=O)OCCO)CC[C@@](C)(CCC[C@H](C)CCC[C@H](C)CCCC(C)C)O2 |  | 3.86%
CCCCCCOc1cc2c(cc1N(C)c1ncc(C(=O)O)cn1)C(C)(C)CCC2(C)C | 23.1 µM (active) | 
O=C(O)Cc1ccccc1Oc1ccc(Cl)cc1Cl |  | 60.1%
C[C@]12CC[C@@H]3c4ccc(O[C@@H]5O[C@H](C(=O)O)[C@@H](O)[C@H](O)[C@H]5O)cc4CC[C@H]3[C@@H]1CCC2=O |  | 99.3%
Cn1cnc([N+](=O)[O-])c1Sc1ncnc2nc[nH]c12 | 5.9 µM (active) | 
O=c1[nH]c(=O)n([C@H]2C[C@H](O)[C@@H](CO)O2)cc1C(F)(F)F | 2.11 µM (active) and 1.66 µM (active) | 
C[C@H](NC(=O)Cc1cc(F)cc(F)c1)C(=O)N[C@@H]1C(=O)N(C)c2ccccc2-c2ccccc21 |  | 76.2%
COc1cc(C(=O)OC[C@H]2O[C@@H](OC(C)(C)C(=O)O)[C@H](O)[C@@H](O)[C@@H]2O)cc(OC)c1O |  | 74.1% [at 17.3 µM]
C=C1C(=O)O[C@H]2C3=C(C)CCC[C@]3(C)C(=O)C[C@@H]12 | 1.3 µM (active) | 
C=C1C[C@@]23CC[C@@H]4[C@](C)(C(=O)O)CCC[C@@]4(C)C2=CC[C@H]1C3 |  | 87.2%
C=C1C(=O)OC2CC(C)=C(C(C)CCCO)C(O)C12 (stereo not given) |  | 61.1%
C=CC(=O)Nc1cc2c(Nc3ccc(F)c(Cl)c3)ncnc2cc1C#CC(C)(C)N1CCN(C)CC1 | 0.59 µM (active) | 

SMILES | Potency | viability (% of control)
CC(C)n1c(/C=C/[C@H](O)C[C@H](O)CC(=O)O)c(-c2ccc(F)cc2)c2ccccc21 | 2.63 µM (active) | 
CC(=O)Nc1ccc(O)cc1 |  | 73.3%
N#Cc1c(O)c2c(-c3ccc(-c4ccccc4O)cc3)csc2[nH]c1=O | inactive | 
CC1CC(=O)[C@]2(O)C(C(=O)OCCc3ccc(O)c(O)c3)=CO[C@@H](O[C@@H]3O[C@H](CO)[C@@H](O)[C@H](O)[C@H]3O)[C@H]12 (stereo not given in full) |  | 72.9% [at 17.3 µM]
NC1(Cc2ccc(Cl)cc2)CCN(c2ncnc3[nH]ccc23)CC1 | 3.72 µM (active) | 
CCCOc1ccc(-c2nc(OC)c3ccccc3n2)cc1 |  | 77.2%
CCN1CCN(Cc2ccc(C(=O)Nc3ccc(C)c(Oc4ccc5c(c4)CC(=O)N5)c3)cc2C(F)(F)F)CC1 | 5.8 µM (active) | 
Clc1ccc2nsnc2c1NC1=NCCN1 |  | 72.4%
C[C@@H]1CC[C@]2(C(=O)O)CC[C@]3(C)C(=CCC4[C@@]5(C)C[C@@H](O)[C@@H](O)C(C)(C)C5CC[C@]43C)C2[C@]1(C)O (stereo not given in full) |  | 70.3% [at 17.3 µM]
Cc1cc(Nc2ncnc3ccc(-c4ccc(CNCCS(C)(=O)=O)o4)cc23)ccc1Oc1ccn2ncnc2c1 | 11.8 µM (active) | 
CCC(=O)N1CCc2cc(OC)c(O)cc2C1 |  | 72.5%
COc1cc(C=O)ccc1O |  | 73.6%
CCCCS(=O)(=O)NC(Cc1ccc(OCCCCC2CCNCC2)cc1)C(=O)O (stereo not given) |  | 81%
C[C@@H]1O[C@@H](O[C@H]2[C@H](Oc3cc(O)c(C(=O)CCc4ccc(O)cc4)c(O)c3)O[C@H](CO)[C@@H](O)[C@@H]2O)[C@H](O)[C@H](O)[C@H]1O |  | 89.8%
CCN(CC)CCOc1ccc(Nc2ncc3cc(-c4c(Cl)cccc4Cl)c(=O)n(C)c3n2)cc1 | 0.0661 µM (active) | 
CC(=O)Oc1cccc(C)c1 |  | 82.2%
Clc1ccccc1C(c1ccccc1)(c1ccccc1)n1ccnc1 | 5.25 µM (active) | 
CC1OC(OC2C(O)C(C(=O)O)OC(OC3CCC4(C)C(CCC5(C)C4C=CC4=C6CC(C)(C)CC(O)C6(C)CCC45C)C3(C)C)C2OC2OCC(O)C(O)C2O)C(O)C(O)C1O (stereo not given) |  | 89.1% [at 9.25 µM]
CC1=CC(=O)CC(C)(C)C1CCC(C)OC1OC(COC(=O)c2cc(O)c(O)c(O)c2)C(O)C(O)C1O (stereo not given) |  | 72.8% [at 17.3 µM]
c1ccc2c(c1)CCc1ccccc1N2 |  | 72.8%
